Measured values as given in PubChem BioAssay (Tox21).
Results filed as inconclusive are left out. Entries that show only a call come without a potency. Unmarked numbers belong to inactive results. The source made the active and inactive calls. The call rests on the fitted dose curve; in most records, active means well fitted inhibition curve with a large enough effect in the repeat runs; inconclusive means weak or mixed curves; inactive means flat fitted curve, though single readings scatter.

Target: Voltage-gated inwardly rectifying potassium channel KCNH2 (Homo sapiens) (UniProt Q12809)
Experiment: Human Ether-a-go-go-Related Gene (hERG) channel small molecule antagonists: fluorescence cell-based qHTS assay (AID 1671200); further: nearly all actives have a fitted effect of over 50% in size
Details: hERG-U2OS cells, FluxOR thallium flux fluorescence; series mostly up to 76.8 µM
Procedure, shortened: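 Measured: Tl+ flux via fluorescence (480/540 nm) in hERG-expressing U2OS cells after 1 h dye loading at room temperature.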
Potency means the concentration at half of the fitted maximal effect.

Chain of Voltage-gated inwardly rectifying potassium channel KCNH2 (Homo sapiens) (Q12809 whole entry, looked up): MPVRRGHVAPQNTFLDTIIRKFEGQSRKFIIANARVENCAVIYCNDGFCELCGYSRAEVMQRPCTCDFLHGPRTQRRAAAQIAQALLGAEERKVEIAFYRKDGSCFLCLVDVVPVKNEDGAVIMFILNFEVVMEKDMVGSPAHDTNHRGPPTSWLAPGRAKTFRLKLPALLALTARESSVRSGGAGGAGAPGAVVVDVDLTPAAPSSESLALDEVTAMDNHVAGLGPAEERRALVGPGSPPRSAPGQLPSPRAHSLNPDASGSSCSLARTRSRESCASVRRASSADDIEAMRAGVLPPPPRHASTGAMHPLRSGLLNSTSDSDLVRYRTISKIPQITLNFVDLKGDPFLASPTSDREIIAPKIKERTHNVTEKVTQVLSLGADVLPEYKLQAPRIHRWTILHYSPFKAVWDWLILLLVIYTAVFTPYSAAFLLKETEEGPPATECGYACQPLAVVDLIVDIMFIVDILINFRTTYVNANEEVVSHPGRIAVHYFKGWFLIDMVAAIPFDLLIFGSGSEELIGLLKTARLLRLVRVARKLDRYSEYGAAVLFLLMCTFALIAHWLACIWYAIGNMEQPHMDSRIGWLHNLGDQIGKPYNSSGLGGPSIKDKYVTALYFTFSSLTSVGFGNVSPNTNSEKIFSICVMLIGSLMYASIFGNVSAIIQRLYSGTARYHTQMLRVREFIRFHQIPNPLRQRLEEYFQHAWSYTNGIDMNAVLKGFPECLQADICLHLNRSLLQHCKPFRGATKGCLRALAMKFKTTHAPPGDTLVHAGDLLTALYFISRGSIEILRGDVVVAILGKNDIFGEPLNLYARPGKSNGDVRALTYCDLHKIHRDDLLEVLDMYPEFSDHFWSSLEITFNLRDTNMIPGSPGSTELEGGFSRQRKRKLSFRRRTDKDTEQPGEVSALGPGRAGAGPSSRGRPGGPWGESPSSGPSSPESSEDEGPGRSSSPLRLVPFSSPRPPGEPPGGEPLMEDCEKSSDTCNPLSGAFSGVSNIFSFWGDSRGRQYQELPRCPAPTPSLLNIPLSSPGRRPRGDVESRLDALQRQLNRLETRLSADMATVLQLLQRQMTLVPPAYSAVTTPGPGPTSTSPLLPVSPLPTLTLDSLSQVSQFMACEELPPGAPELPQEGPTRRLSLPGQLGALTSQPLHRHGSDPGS

Structure (SMILES)	Potency	activity change, negative = inhibition
CCSC(=O)N(CC)CC	inactive	
C1=CCC2CC=CC2C1 (stereo not drawn)	inactive	
Cc1c[nH]c2ccccc12	inactive	
CC(=O)OCCC1CCCCC1	inactive	
C1CCCCC1	inactive	
CCCCCCCC(=O)OCCCCCC	inactive	
C=C(C)c1ccccc1	inactive	
COC(C)(C)OC	inactive	
CCCCCCC(CO)CCCC (stereo not drawn)	inactive	
Cc1ccccc1S(N)(=O)=O	inactive	
CO[C@@H]1[C@@H](OC)[C@H](C)[C@@](O)(CC(=O)O)O[C@H]1[C@H](C)[C@H]1O[C@@]2(CC[C@@](C)([C@H]3CC[C@@](C)([C@@H]4O[C@@H]([C@H]5O[C@](C)(O)[C@H](C)C[C@@H]5C)C[C@@H]4OC4C[C@H](OC)[C@@H](OC)[C@H](C)O4)O3)O2)C[C@H](O)[C@H]1C (stereo partly drawn)	inactive	
COc1ccc(-c2cc(=S)ss2)cc1	inactive	
CCCc1nc2c(C)cc(-c3nc4ccccc4n3C)cc2n1Cc1ccc(-c2ccccc2C(=O)O)cc1	inactive	
CC(C)C(=O)OCCOc1ccccc1	inactive	
CCCCCCCCCCCCCCN(C)C		-0.651% [at 15.8 µM]
CNc1c2c(nn1C)CCCC2	inactive	
COc1cc(S(=O)(=O)Nc2ccccc2)c(OC)cc1N	inactive	
CCN(CC)CCOc1ccccc1C(=O)CCc1ccccc1	3.38 µM (active)	
CC(C(=O)O)c1ccc(C(=O)c2cccs2)cc1 (stereo not drawn)	inactive	

Structure (SMILES)	Potency	activity change, negative = inhibition
NC(=O)CCCCC(N)=O	inactive	
CC(CO)(CO)C(=O)O	inactive	
CC(=O)c1ccc[nH]1	inactive	
Oc1cccc2[nH]ccc12	inactive	
COc1ccc(C)cc1	inactive	
C=Cc1ccc(OC(C)=O)cc1	inactive	
O=C(O)CNC(=O)c1ccccc1I	inactive	
Cc1ccc(Nc2c(F)cccc2Cl)c(CC(=O)O)c1	inactive	
Cc1cn([C@H]2C[C@H](F)[C@@H](CO)O2)c(=O)[nH]c1=O	inactive	
CCCCCCCCCCCC(=O)OCC(O)CO (stereo not drawn)	inactive	
CC(C)N=C=NC(C)C	inactive	
O=C1OC[C@H](Cc2cccc(O)c2)[C@H]1Cc1cccc(O)c1	inactive	
C[C@@H]1[C@H](O)[C@@H](C)/C=C/C=C\C=C\C=C\C=C\C=C\C=C\[C@H](O[C@@H]2O[C@H](C)[C@@H](O)[C@H](N)[C@@H]2O)C[C@@H]2O[C@](O)(C[C@@H](O)C[C@@H](O)[C@H](O)CC[C@@H](O)C[C@@H](O)CC(=O)O[C@H]1C)C[C@H](O)[C@H]2C(=O)O (stereo in doubt)	inactive	
CC/C=C\C/C=C\C/C=C\CCCCCCCC(=O)OCC	inactive	
CCOc1ncc(F)c(=O)[nH]1	inactive	
CC[C@H]1OC(=O)[C@H](C)[C@@H](O[C@H]2C[C@@](C)(OC)[C@@H](O)[C@H](C)O2)[C@H](C)[C@@H](O[C@@H]2O[C@H](C)C[C@H](N(C)C)[C@H]2O)[C@](C)(O)C[C@@H](C)CN(C)[C@H](C)[C@@H](O)[C@]1(C)O	inactive	
NC(=O)c1ccccc1[N+](=O)[O-]	inactive	
CC(C)CC(O)CC(C)C	inactive	
CC(=O)OC(C)C[N+](C)(C)C (stereo not drawn)	inactive	
